Source: PubChem BioAssay (NCI)
The panel holds about 83,000 compounds, 20% with a hit somewhere; the sample as a whole holds those more often.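 How to read the values: 0–100, growth inhibition (40 = 60% inhibited); 0, no net growth; -100 to 0, cell death (-40 = 40% of starting cells died; -100 = all dead).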 Unmarked numbers belong to inactive results. The source made the active and inactive calls. How the source made its calls: active means growth percent below 10; inactive means the rest.

Columns and labels:
Experiment in all cases: NCI-60 one-dose screen, 48 h (100 = growth as untreated, 0 = no growth, -100 = all killed)
Settings in all cases: 10 µM unless noted
[1] = test system: RPMI-8226 leukemia
[2] = test system: OVCAR-8 ovarian
[3] = test system: OVCAR-5 ovarian
[4] = test system: OVCAR-4 ovarian
[5] = test system: SK-OV-3 ovarian
[6] = test system: OVCAR-3 ovarian
[7] = test system: HS 578T breast
[8] = test system: NCI/ADR-RES ovarian
[9] = test system: T-47D breast
[10] = test system: IGROV1 ovarian

Row | SMILES | growth [1] | growth [2] | growth [3] | growth [4] | growth [5] | growth [6] | growth [7] | growth [8] | growth [9] | growth [10]
1 | CCOC(=O)C1=C(C)N2C(=NC3=C(CCC/C3=C\c3ccc(Cl)cc3)C2c2ccc(Cl)cc2)S1 (configuration not stated) | -19.1% (active) | 23% | 78.1% | 48.3% | 47% | -29.2% (active) | 51.7% | 39.4% | 25.3% | 
2 | CN(C)c1nc(N)nc(Cn2c(-c3nonc3N)nc3ccccc32)n1 | 87.9% | 91.9% | 90.6% |  | 88.8% | 98% | 77.4% | 73.6% |  | 95.7%
3 | N#Cc1c2ccccc2c2n1-c1ccccc1OC(c1ccccc1)C2=O (configuration not stated) | 18.1% | 11.6% | 56.1% |  | 65.4% | 41.1% | 40.1% | 14% | 23.2% | 43%
4 | CC(C)(C)c1ccc(C(O)CCCN2CCC(C(O)(c3ccccc3)c3ccccc3)CC2)cc1 (configuration not stated) | -38.8% (active) | -38.5% (active) | -20.7% (active) |  | -48.9% (active) | -83.9% (active) | -45.3% (active) | -46.6% (active) | -69.3% (active) | 34.7%
5 | O=c1[nH]c(=O)n(C2CC(O)C(CO)O2)cc1C(F)(F)F (configuration not stated) | -23% (active) | 48.5% | 54.5% | 78.1% | 74.3% | 69.7% | 70.8% | -56.9% (active) | 52.8% | 
6 | CCN(CC)CCOc1ccc(C2=C(c3ccccc3)CCc3cc(OC)ccc32)cc1 | -64.7% (active) | 46.6% | 22.2% | 52.3% | 68.9% | 12.7% | -6.19% (active) | -26.1% (active) | 25% | 
7 | O=C1/C(=N/O)CCc2ccccc21 | 72.9% | 95.6% | 108% |  | 100% | -6.51% (active) | 95% | 102% |  | 69.5%
8 | Nc1nonc1-c1nc2ccccc2n1CC(=O)Nc1ccc2c(c1)COC2=O | 99.1% | 94.3% | 94% | 93% | 90.9% | 94.2% | 65.9% | 85.6% | 85.8% | 
9 | Cc1ccc([N+](=O)[O-])cc1NC(=O)Nc1cccc(F)c1 | 19.4% | 71.6% | 89.6% | 50.3% | 98.7% | 51.8% | 120% | 64.3% | 29.8% | 
10 | CCOc1nc(-c2ccccc2)cc2c(O)c(-c3nnco3)[nH]c(=O)c12 | 48.3% | 30.6% | 101% |  | 59.3% | 27.8% | 68% | 25.5% | 2.73% (active) | 36.7%
11 | C[C@]12CC[C@@H]3c4ccc(O)c([N+](=O)[O-])c4CC[C@H]3[C@@H]1CC[C@@H]2NS(=O)(=O)c1cccc(Br)c1 | 10.7% | 40% | 88.2% | 40.4% | 80.3% | 28.5% | 62.5% | 26.8% | 24.6% | 
12 | COc1ccc(-c2cn(-c3ccccc3)c(-c3ccccc3)n2)cc1OC | 25.8% | 75.3% | 119% |  | 209% | 37.2% | 103% | 86.2% | 131% | 83.7%
13 | Nc1cc(Cl)c(S(N)(=O)=O)cc1S(N)(=O)=O | 122% | 115% | 102% | 96.6% | 117% | 137% | 106% | 35.1% | 117% | 
14 | Nc1nc2ncc(CCNc3ccc(C(=O)NC(CCC(=O)O)C(=O)O)cc3)nc2c(=O)[nH]1 (configuration not stated) | 112% | 108% | 90.1% | 104% | 110% |  | 101% | -2.15% (active) | 115% | 
15 | NS(=O)(=O)c1ccc(NC2=C(Cl)C(=O)c3ccccc3C2=O)cc1 | 61.2% | 88.6% | 102% |  | 90.2% | 98% | 142% | 93.6% | -48.3% (active) | 75.3%
16 | CCCc1cccc(CCC)c1O | 111% | 107% | 117% |  | 110% | 117% | 107% | 103% | 104% | 

Row | SMILES | growth [1] | growth [2] | growth [3] | growth [4] | growth [5] | growth [6] | growth [7] | growth [8] | growth [9] | growth [10]
17 | COc1ccc(-c2c(N)noc2-c2cc(OC)c3c(c2)OCCO3)cc1 | 16% | 24.3% | 36.5% |  | 8.57% (active) | -24.2% (active) | 25.9% | -5.69% (active) | 63.7% | 24.8%
18 | Cc1nc2c(O)cccc2cc1CO | 113% | 120% | 92.7% |  | 110% | 112% | 130% | 96.1% | 99.4% | 120%
19 | O=C(O)c1ccccc1C(=O)OC1CCCC2CCCC21 (configuration not stated) | 111% | 106% | 99.2% |  | 112% | 122% |  | 99% | 96.1% | 
20 | Nc1ccc(S(=O)(=O)Nc2ncccn2)cc1 | 112% | 102% |  | 112% | 116% | 115% | 133% | 105% |  | 116%
21 | COc1c(C)c2c(c(O)c1C/C=C(\C)CCC(=O)OCCN1CCOCC1)C(=O)OC2 | 16% | 16.9% | 36.8% |  | 31.4% | 36.1% | 50.4% | 21.5% | 29.3% | 13%
22 | S=C(Nc1ccc(C2=NCCN2)cc1)Nc1ccc(C2=NCCN2)cc1 | 94.4% | 96.2% | 97.7% |  | 108% | 110% | 110% | 93.2% | 83.2% | 108%
23 | CC(NC(=O)C(C)Oc1ccc(Cl)cc1Cl)C(=O)O (configuration not stated) | 125% | 107% | 95.7% |  | 102% |  |  | 96.7% | 108% | 84.8%
24 | COc1cccc(-c2nnc(N)o2)c1 | 109% | 98.7% | 105% |  | 115% | 90.4% | 101% | 102% | 97.7% | 102%
25 | Cn1cc(-c2csc(-c3c[nH]c4ncccc34)n2)c2cc(Br)cnc21 | 61.8% | 22.4% | 82.3% |  | 0.893% (active) | 20.6% |  | 29.2% | 20.7% | 27.3%
26 | Clc1ccc2nc(Cl)c3ccccc3c2c1 | 70.9% | 50.8% | 78% |  | 0.43% (active) | 35.3% | 56.8% | 74.8% | -13.9% (active) | 48.6%
27 | CCN1CCN(c2cc(-c3cn[nH]c3-c3cc(C)cc(OC)c3)nc(-c3cccnc3)n2)CC1 | 86.2% | 79.6% | 124% |  | 116% | 67.6% | 68.8% | 91.5% | 83.1% | 84.4%
28 | CCC[C@H](N[C@@H](C)C(=O)N1[C@H](C(=O)O)C[C@@H]2CCCC[C@@H]21)C(=O)OCC | 109% | 102% | 88.9% |  | 113% | 104% | 98% | 98.5% | 124% | 
29 | CCOC(=O)c1c2c(c(C)n1Cc1ccc(OC)cc1)-c1nc(N)ncc1CC2 | 119% | 115% | 103% |  | 107% | 104% | 111% | 104% | 105% | 
30 | O=C(c1ccccc1)c1ccccc1Cl | 88.5% | 108% | 104% |  | 108% | 106% | 102% | 105% | 98.9% | 106%
31 | Cn1c(N)c(N=O)c(=O)[nH]c1=O | 83.9% | 104% | 106% |  | 115% | 112% | 99.8% | 103% | 98% | 107%
